We go through 48 compounds from PubChem BioAssay AID2232 (The Scripps Research Institute Molecular Screening Center, 2010).

Molecules are shown by their SMILES. Hit rate of the full screen: of about 1,100 compounds, about 790 (72%) were called active. The set was probably picked from earlier hits. Not all results are given here. Unmarked numbers belong to inactive results.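 Rule for the calls: active = mean inhibition across replicates above the hit cutoff set in the primary screen (cut at about 26% in these data); inactive = the rest.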

The target in this test is Acyl-protein thioesterase 2 (Homo sapiens) (UniProt O95372). Description: LYPLA2 inhibitors, retest, confirmation, counter-screen for PME1 inhibitor project, biochemical, fluorescence polarization, FP-Rh probe ABPP (AID 2232).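 Note: blocked labeling of the enzyme by serine hydrolase FP-Rh probe lowers polarization; 0% = enzyme with DMSO and 100% = wells lacking LYPLA2.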 The conditions noted are these: recombinant LYPLA2, FP-Rh probe fluorescence polarization; at 5.9 µM; active compounds read high. In general terms: Counterscreens check selectivity or assay interference.
Chain of Acyl-protein thioesterase 2 (Homo sapiens) (O95372 whole entry, looked up): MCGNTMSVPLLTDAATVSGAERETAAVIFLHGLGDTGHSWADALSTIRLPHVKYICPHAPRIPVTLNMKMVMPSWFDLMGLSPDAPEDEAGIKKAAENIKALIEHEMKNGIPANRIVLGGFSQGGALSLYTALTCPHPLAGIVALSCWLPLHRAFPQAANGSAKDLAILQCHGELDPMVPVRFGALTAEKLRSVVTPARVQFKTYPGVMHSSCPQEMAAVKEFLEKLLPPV
With `O=[N+]([O-])c1ccc(Oc2ccc(F)cc2Br)c2ccncc12`, the inhibition (as a rule, the change of the read-out against control, counted positive when it falls) is 33.5% (active). Regarding `COc1ccc(CCNc2nc(-c3cccc(NC(C)=O)c3)cs2)cc1OC`, the inhibition is 3.07%. Then `CCCCCC1CCC(c2nnc(SCC(C)=O)o2)CC1` (stereo not drawn), with 37.8% (active). For the compound `COc1ccc(N2CCN(C(=O)c3ccc(N4CCCCS4(=O)=O)cc3)CC2)cc1`, the inhibition is 56.2% (active). Consider `CN(CCc1ccccn1)C(=O)c1ccc(OC2CCN(CCc3ccccc3)CC2)cc1`, for which the inhibition is 21.1%. Then `Cc1ccc(C(c2sc3nc(C)nn3c2O)N2CCN(c3ccc(F)cc3)CC2)cc1` (stereo not drawn), with 30% (active). Then `Cc1cccc(OCC(O)CN2CCN(CCN3C(=O)c4cccc5cccc(c45)C3=O)CC2)c1C` (stereo not drawn), with 42.9% (active). The figure for `COCCOC(=O)c1sc(=S)n(CCOC)c1N` is 21.3%; for `O=C(c1ccco1)N1CCN(C(=S)Nc2cc(F)cc(F)c2)CC1` it is 44.1% (active). As to `CC(=O)N1c2ccc(S(=O)(=O)N3CCC(C(=O)N4CCN(c5ccccc5)CC4)CC3)cc2CC1C` (stereo not drawn), the inhibition is 47.4% (active). Take `O=C(c1cc(-c2ccc(Cl)cc2)on1)N1CCN(c2ccccc2)CC1`: the inhibition is 2.82%. Then `O=C(COc1ccc(NC(=O)c2ccccc2[N+](=O)[O-])cc1)c1ccc(F)cc1`, with 34.8% (active); and `COc1ccc(N2CC(C(=O)NCCN3C(=O)S/C(=C\c4cccnc4)C3=O)CC2=O)c(OC)c1` (stereo not drawn), with 6.43%; and `O=[N+]([O-])c1ccc(N2CCN(CC(O)COc3ccccc3)CC2)cc1` (stereo not drawn), with 29.1% (active).

Take `CCC(=C/c1sc2ccc3ccccc3c2[n+]1C)/C=C1\Sc2ccc3ccccc3c2N1C`: the inhibition was 0.49%. As for `Cc1cc(C)c(C#N)c(SCc2[nH]nc3c2C(c2ccccc2)C(C#N)=C(N)O3)n1` (stereo not drawn), the inhibition is 48.2% (active). As to `CC(=O)c1ccc(N2CCN(C(=O)C3CCN(S(=O)(=O)c4ccc5c(c4)CC(C)N5C(=O)C4CC4)CC3)CC2)cc1` (stereo not drawn), the inhibition is 72% (active). The figure for `Cc1ccc(/C=N/NC(=O)C(NC(=O)c2ccccc2)c2n[nH]c(=O)c3ccccc23)cc1` (stereo not drawn) is 56.2% (active); for `CCN(CC)C(=O)CC1(c2ccccc2OC)CCOC(C(C)C)C1` (stereo not drawn) it is 4.28%. The figure for `O=C(CC1SC(N2CCCC2)=NC1=O)Nc1ccc(C(=O)NCCc2ccc(F)cc2)cc1` (stereo not drawn) is 43.7% (active). Consider `Cc1ccc(N2CCN(C3=NC(=O)/C(=C\c4cccs4)S3)CC2)cc1`, for which the inhibition was 56.2% (active). For `Cc1nc([N+](=O)[O-])cn1CC(=O)Nc1ccc(Cl)cc1`, the inhibition is 34.4% (active). With `O=C(Cc1ccc(-n2c(=O)[nH]c3ccccc3c2=O)cc1)N1CCN(c2cccc(Cl)c2)CC1`, the inhibition is 48.3% (active). As for `O=C(Nc1ccc(N2CCN(C(=O)c3ccccc3)CC2)c(Cl)c1)c1cccnc1`, the inhibition is 27% (active). With `CCC(=O)c1ccc(OCC(O)CN2CCN(c3cccc(C(F)(F)F)c3)CC2)cc1` (stereo not drawn), the inhibition is 62.3% (active). The figure for `Cc1cc(OCCCN2CCN(Cc3ccccc3)CC2)ccc1[N+](=O)[O-]` is 40.4% (active). Then `O=C(CCCN1C(=O)c2cccc3cccc(c23)C1=O)N1CCN(Cc2ccc3c(c2)OCO3)CC1`, with 55.4% (active); and `CSc1cccc(NC(=O)CN2C(=O)COc3ccc(S(=O)(=O)N4CCOCC4)cc32)c1`, with 33.8% (active); and `O=C(CCCN1C(=O)CSc2ncccc21)N1CCN(c2cccc(C(F)(F)F)c2)CC1`, with 60.9% (active). The figure for `CCN(CC)c1ccc(C(=O)NNC(=O)CCc2nc3ccccc3c(=O)[nH]2)cc1` is 1.17%; for `CCc1ccc(NC(=O)c2ccc(Cn3cc([N+](=O)[O-])cn3)cc2)cc1` it is 19.7%.

Turning to `Cc1nn2c(=O)cc(COC(=O)c3ccc(NC(=O)C(C)(C)C)cc3)nc2s1`, the inhibition was 27.5% (active). Then `Cc1c(C)c2ccc(OCC(=O)N3CCN(c4cccc(Cl)c4)CC3)cc2oc1=O`, with 45.7% (active).

In the case of `Cc1nc([N+](=O)[O-])cn1CC(=O)Nc1ccc2c(c1)OCO2`, the inhibition was 26.8% (active).

For the compound `O=C1C2CCCN2C(=O)N1CCCCN1CCN(c2cccc(C(F)(F)F)c2)CC1` (stereo not drawn), the inhibition was 55.6% (active). With `CCC(CC)COC(=O)C1=C(C)NC(=O)NC1c1ccc([N+](=O)[O-])cc1` (stereo not drawn), the inhibition is 48.5% (active).

Consider `N#Cc1cc([N+](=O)[O-])ccc1Oc1cccc(/C=N/NC(=O)c2ccc(Cl)cc2)c1`, for which the inhibition was 15.7%. Then `O=C(COc1ccc(Cl)cc1)N1CCN(c2cccc(C(F)(F)F)c2)CC1`, with 63.1% (active); and `COc1ccc(C(C#N)Nc2ccc(C)cc2)cc1` (stereo not drawn), with 3.09%. Then `COc1ccc(-c2nc(CS(=O)CC(=O)NCc3ccccn3)c(C)o2)cc1` (stereo not drawn), with 9.85%; and `O=C(Nc1ccc(N2CCN(C(=O)c3cccs3)CC2)cc1)c1cccnc1Cl`, with 37.2% (active). Consider `COc1ccccc1C(=O)NC(CCSC)C(=O)N1CCN(C/C=C/c2ccccc2)CC1` (stereo not drawn), for which the inhibition is 31.7% (active).

Turning to `CCOc1ccc(C(=O)NC(=S)Nc2ccc(N3CCOCC3)c(Cl)c2)cc1[N+](=O)[O-]`, the inhibition is 21.8%. Then `CCCCCCOc1ccc(OC(=O)c2cccnc2)cc1`, with 59.1% (active). Take `Cc1nn(Cc2ccccc2)c(C)c1CNC(=O)c1ccc(F)c(S(=O)(=O)N2CCOCC2)c1`: the inhibition is -0.54%. The figure for `CCOC(=O)c1cc2cc(-c3c(C(=O)OCC)oc4cc(O)cc(O)c4c3=O)ccc2o1` is 36.7% (active). The figure for `Nc1[nH][nH]c(=O)c1N=Nc1ccc2c(c1)OCO2` is 1.18%. The figure for `N#Cc1ccc(C2=CC(=O)C[C@H](c3ccc(Cl)cc3)C2)cc1` is 42% (active).
